The record followed here is PubChem BioAssay.

Activity calls are given as the source filed them.

Experiment [1] is described as follows: small molecules captured by biotinylated probe aFSTL3 – biochemical, small-molecule microarray, fluorescence 635/667, stem cell growth factor project, primary screen (AID 1064).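 Further: measures binding of the biotinylated anti-FSTL3 antibody to printed compounds.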 The settings on record: higher = more signal.
Experiment [2] can be described thus: binders from COS7 lysate, DM2A8 probe, primary screen, torsin A project, cell lysate, small-molecule microarray, fluorescence 635/667 (AID 1065). The settings on record: higher = more signal, COS7 lysate expressing mutant human TOR1A.
Experiment [3] is described as follows: small molecules captured by biotinylated probe aFGF2 – biochemical, small-molecule microarray, fluorescence 635/667, stem cell growth factor project, primary screen (AID 1067).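 Further: measures binding of biotinylated aFGF2 protein to printed compounds on slides; z-score merges feature fluorescence and signal-to-noise across triplicate slides.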 The note with it: higher = more signal.
The nature of experiment [4]: small molecules captured by biotinylated probe aFGF10 – biochemical, small-molecule microarray, fluorescence 635/667, stem cell growth factor project, primary screen (AID 1071).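 Further: score merges 667 nm spot intensity and signal to noise from triplicate slides.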 The note with it: higher = more signal.
For experiment [5], the target named is Neurogenic locus notch homolog protein 2 (Homo sapiens) (UniProt Q04721). The experiment in a line: small molecules binding Notch2 protein – biochemical, small-molecule microarray, 635 nm fluorescence, stem cell growth factors, primary screen (AID 1073). The note with it: higher = more signal.
In experiment [6] the target is Pro-neuregulin-1, membrane-bound isoform (Homo sapiens) (UniProt Q02297). The experiment in a line: small molecules binding neuregulin-1 protein – biochemical, small-molecule microarray, fluorescence 635/667, psychiatric disease protein project, primary screen (AID 1075).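 Further: score combines 667 nm spot fluorescence with signal to noise.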 The note with it: NRG1 binding, 635 nm fluorescence, higher = more signal.
For experiment [7], the system named is Neuregulin-1 EGF-like domain. In words: small molecules binding NRG1 EGF domain – biochemical, small-molecule microarray, 635 nm fluorescence, primary screen (AID 1081).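 Further: binding of the protein to compounds printed on small-molecule microarray slides.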 The note with it: higher = more signal.
Experiment [8] is described as follows: FRG1 expression reporter modulators in myotubes – cell-based, C2C12 myotubes, firefly/Renilla luciferase, luminescence, FRG1 inhibition for FSHD, primary screen (AID 1084). The note with it: FRG1 promoter luciferase, higher = more signal, called active from +8 up or from −8 down.
Experiment [9] can be described thus: small molecules captured by biotinylated probe aFST – biochemical, small-molecule microarray, fluorescence 635/667, stem cell growth factor project, primary screen (AID 1086).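 Further: score merges 667 nm fluorescence with signal-to-noise of each printed compound spot.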 The note with it: higher = more signal.
Experiment [10] is described as follows: binders of probe aHhip on microarray, primary screen, stem cell growth factor project, biochemical, small-molecule microarray, fluorescence 635/667 (AID 1087).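 Further: score merges spot fluorescence at 667nm with spot signal to noise ratio.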 The settings on record: higher = more signal.
Experiment [11] concerns PRMT1 (protein arginine N-methyltransferase 1). In words: small molecules binding arginine methyltransferase PRMT1 – biochemical, small-molecule microarray, 635 nm fluorescence, primary screen (AID 1088).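 Further: binding of Prmt1 protein to compounds spotted on small-molecule microarray slides.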 The settings on record: higher = more signal.
Experiment [12] is described as follows: growth effects on S. cerevisiae YJM789 – YJM789 clinical isolate, OD600, 24 h, basal, primary screen (AID 1089).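 Further: growth of clinical yeast isolate S. cerevisiae YJM 789 seeded 1000 cells per well; test concentration not given here.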 The settings on record: higher = more signal, called active from +8 up or from −8 down.
Experiment [13] can be described thus: S. pombe growth modifiers, basal conditions – strain 972, OD600, 24 h, no modulator, primary screen (AID 1090).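 Further: basal condition with compound alone and no growth modifier present; test concentration not given here.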 The settings on record: S. pombe 972 growth, higher = more signal, called active from +8 up or from −8 down.
A short description of experiment [14]: budding yeast growth modifiers under rapamycin – strain BY4716, OD600, 96 h, primary screen (AID 1091). Further: test concentration not given here. The note with it: S. cerevisiae BY4716 + rapamycin, higher = more signal, called active from +8 up or from −8 down.
Experiment [15] addresses Torsin-1A-interacting protein 2 (Homo sapiens) (UniProt Q8NFQ8). In words: small molecules binding lysate-expressed LULL1 – cell lysate, human LULL1 lysate, 635/667 nm fluorescence, primary screen (AID 1092).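 Further: probe is lysate of COS7 cells overexpressing human LULL1; score merges per-feature 667 nm fluorescence with signal-to-noise.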 The note with it: small-molecule microarray, hLULL1 lysate binding, 635 nm fluorescence; higher = more signal.
Experiment [16] in a line: optical density change of DRC41 E. coli – strain DRC41, OD650, 24 h, E. coli filamentation project, primary screen (AID 1093).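 Further: MC1000 strain lacking acrAB efflux and sulA so SOS filamentation is blocked; test concentration not given here.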 The note with it: E. coli DRC41 growth, higher = more signal, called active from +8 up or from −8 down.
Experiment [17] can be described thus: probe aLefty2 binding to arrayed compounds – biochemical, biotinylated probe, 635/667 nm fluorescence, primary screen (AID 1094).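 Further: score merges spot fluorescence near 667 nm with spot signal-to-noise ratio.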 The settings on record: small-molecule microarray, higher = more signal.
The subject of experiment [18] is Noggin (protein binding on small-molecule microarray). The experiment in a line: small molecules binding Noggin protein – biochemical, 635/667 nm fluorescence, primary screen (AID 1095).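 Further: score merges 667 nm feature fluorescence with signal to noise over triplicate slides.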 The note with it: 635 nm fluorescence, higher = more signal.
Experiment [19] has as its target Neurogenic locus notch homolog protein 3 (Homo sapiens) (UniProt Q9UM47). In words: small molecules binding NOTCH3 protein – biochemical, 635/667 nm fluorescence, primary screen (AID 1096). The note with it: small-molecule microarray, 635 nm fluorescence, higher = more signal.
A short description of experiment [20]: probe aEGFR binding to arrayed compounds – biochemical, biotinylated probe, 635/667 nm fluorescence, primary screen (AID 1097).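 Further: probe is a biotinylated anti-EGFR antibody binding compounds printed on slides; score combines fluorescence near 667 nm and signal to noise of each spot.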 The settings on record: small-molecule microarray, higher = more signal.

Chain of Pro-neuregulin-1, membrane-bound isoform (Homo sapiens) (Q02297 whole entry, looked up, the tested form may be a part, canonical isoform): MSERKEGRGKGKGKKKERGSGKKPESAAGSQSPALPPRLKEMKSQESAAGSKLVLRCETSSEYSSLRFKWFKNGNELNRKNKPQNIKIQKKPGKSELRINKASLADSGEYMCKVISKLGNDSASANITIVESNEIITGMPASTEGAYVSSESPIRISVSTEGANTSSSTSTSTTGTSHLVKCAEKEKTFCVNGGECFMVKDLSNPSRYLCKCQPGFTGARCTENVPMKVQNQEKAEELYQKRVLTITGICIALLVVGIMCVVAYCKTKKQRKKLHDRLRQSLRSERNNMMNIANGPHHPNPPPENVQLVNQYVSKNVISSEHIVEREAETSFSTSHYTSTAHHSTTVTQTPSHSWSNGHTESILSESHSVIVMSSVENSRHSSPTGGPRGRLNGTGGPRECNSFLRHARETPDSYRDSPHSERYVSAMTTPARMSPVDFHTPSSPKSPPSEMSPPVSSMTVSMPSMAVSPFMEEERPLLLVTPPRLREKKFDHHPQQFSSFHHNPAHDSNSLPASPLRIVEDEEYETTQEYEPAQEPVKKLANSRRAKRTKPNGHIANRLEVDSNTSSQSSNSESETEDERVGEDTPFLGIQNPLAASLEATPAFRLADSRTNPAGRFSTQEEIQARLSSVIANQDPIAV
Chain of Torsin-1A-interacting protein 2 (Homo sapiens) (Q8NFQ8 whole entry, looked up): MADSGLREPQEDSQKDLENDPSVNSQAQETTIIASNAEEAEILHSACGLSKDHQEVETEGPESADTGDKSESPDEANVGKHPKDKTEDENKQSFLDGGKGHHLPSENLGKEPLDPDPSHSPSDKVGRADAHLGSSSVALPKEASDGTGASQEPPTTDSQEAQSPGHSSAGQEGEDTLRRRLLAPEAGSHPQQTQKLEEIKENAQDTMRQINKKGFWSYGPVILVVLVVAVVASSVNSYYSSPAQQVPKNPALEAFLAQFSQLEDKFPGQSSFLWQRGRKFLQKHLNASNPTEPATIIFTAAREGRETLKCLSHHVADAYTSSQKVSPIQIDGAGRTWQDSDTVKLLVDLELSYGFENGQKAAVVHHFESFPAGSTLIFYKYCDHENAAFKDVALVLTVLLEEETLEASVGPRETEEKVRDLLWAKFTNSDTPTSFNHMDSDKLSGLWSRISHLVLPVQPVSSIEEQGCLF
Chain of Neurogenic locus notch homolog protein 3 (Homo sapiens) (Q9UM47 whole entry, looked up): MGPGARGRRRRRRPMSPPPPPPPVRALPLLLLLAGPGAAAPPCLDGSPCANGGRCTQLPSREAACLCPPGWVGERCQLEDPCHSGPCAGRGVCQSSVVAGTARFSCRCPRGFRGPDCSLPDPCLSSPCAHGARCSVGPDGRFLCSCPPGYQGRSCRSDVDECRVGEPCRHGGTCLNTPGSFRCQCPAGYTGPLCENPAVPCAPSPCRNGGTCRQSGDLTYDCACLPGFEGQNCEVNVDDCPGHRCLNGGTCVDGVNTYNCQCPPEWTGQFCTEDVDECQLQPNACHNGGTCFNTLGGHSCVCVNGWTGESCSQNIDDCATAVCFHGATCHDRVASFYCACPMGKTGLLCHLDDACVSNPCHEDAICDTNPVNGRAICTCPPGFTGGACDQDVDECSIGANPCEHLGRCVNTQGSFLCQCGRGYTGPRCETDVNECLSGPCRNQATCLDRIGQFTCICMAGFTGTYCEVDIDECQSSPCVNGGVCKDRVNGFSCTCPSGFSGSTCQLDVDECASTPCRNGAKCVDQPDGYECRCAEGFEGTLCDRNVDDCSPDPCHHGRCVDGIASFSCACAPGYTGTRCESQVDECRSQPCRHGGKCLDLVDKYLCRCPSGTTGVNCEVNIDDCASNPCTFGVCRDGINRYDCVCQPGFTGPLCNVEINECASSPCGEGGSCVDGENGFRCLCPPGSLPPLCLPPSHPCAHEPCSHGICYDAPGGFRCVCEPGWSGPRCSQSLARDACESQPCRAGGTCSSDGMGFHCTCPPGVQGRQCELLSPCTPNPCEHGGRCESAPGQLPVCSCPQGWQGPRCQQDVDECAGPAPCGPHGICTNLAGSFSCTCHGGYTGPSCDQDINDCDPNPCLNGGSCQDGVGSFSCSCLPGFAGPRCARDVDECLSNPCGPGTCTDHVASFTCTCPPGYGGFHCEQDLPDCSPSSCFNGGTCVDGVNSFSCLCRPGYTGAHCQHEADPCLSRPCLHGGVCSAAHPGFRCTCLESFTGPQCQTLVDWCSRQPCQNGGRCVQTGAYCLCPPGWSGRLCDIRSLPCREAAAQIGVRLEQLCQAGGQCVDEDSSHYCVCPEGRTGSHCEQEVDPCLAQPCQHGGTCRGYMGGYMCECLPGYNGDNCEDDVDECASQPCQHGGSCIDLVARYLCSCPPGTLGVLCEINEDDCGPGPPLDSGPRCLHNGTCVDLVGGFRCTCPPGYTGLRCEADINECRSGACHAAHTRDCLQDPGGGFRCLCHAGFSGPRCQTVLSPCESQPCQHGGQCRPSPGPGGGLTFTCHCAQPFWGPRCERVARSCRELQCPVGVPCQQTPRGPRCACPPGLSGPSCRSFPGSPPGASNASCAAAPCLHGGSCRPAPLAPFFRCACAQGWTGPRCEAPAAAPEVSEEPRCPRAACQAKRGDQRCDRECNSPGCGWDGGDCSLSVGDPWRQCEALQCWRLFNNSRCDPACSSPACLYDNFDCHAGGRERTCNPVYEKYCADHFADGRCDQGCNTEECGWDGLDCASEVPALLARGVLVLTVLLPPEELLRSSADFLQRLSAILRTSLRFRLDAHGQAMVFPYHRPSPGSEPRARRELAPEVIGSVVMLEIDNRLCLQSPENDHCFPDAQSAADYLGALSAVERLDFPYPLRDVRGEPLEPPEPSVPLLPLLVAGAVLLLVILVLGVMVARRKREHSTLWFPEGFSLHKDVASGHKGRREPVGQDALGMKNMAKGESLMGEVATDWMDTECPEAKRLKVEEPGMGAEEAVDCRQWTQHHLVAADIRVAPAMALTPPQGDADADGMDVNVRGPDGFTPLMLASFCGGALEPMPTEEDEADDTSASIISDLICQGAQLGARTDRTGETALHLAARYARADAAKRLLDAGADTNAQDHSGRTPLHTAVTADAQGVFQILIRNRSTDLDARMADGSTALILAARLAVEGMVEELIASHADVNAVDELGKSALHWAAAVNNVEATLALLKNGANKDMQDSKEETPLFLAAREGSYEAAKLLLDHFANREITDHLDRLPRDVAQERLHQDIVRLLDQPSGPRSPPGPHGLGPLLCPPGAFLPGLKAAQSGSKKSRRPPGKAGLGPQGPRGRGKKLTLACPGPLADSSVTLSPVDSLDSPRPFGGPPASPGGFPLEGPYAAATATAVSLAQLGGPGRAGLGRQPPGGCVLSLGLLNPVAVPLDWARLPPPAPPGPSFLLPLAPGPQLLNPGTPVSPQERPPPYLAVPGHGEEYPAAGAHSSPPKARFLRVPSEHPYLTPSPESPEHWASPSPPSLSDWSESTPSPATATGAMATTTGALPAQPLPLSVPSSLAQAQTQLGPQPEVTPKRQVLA

For `CC(C)C[C@@H]1NC(=O)[C@H]2C[C@@H](C(=O)NCCCCCNC(=O)CS)[C@@H](c3ccc(O)cc3)N2C1=O`, the composite z-score in [1] was -0.208; in experiment [2] it was 0.929; in experiment [3], 0.283; in experiment [4] it was 0.834; in [5], 0.74; in [6] it was 1. In addition, the composite z-score in experiment [7] was 1.3; in [9], 0.0724; in experiment [10], -0.236; in experiment [11], 1.54; in [15] it was 2.11; in experiment [17] it was -0.077. The composite z-score in experiment [18] was 0.528; in [19] it was 0.634; in experiment [20], -0.0007. Also, the z-score in [8] was -0.232 (inactive); in [12], 0.553 (inactive); in [13], -0.12 (inactive); in [14], 0.871 (inactive); in experiment [16], 0.488 (inactive).

For the compound `CCCCNC(=O)c1ccc(C#C[Si](C)(C)C)c(OC(C)=O)c1`, the composite z-score in experiment [1] is -0.175; in experiment [2] it was 0.293; in experiment [3] it was -0.0718; in [4] it was 0.112; in experiment [5] it was 0.277; in experiment [6] it was -0.166. In addition, the composite z-score in experiment [7] was 0.103; in experiment [9], -0.0501; in [10], -0.0726; in experiment [11], 0.305; in experiment [15] it was -0.092; in [17] it was -0.0926. Further, the composite z-score is 0.309 in [18], -0.174 in experiment [19] and -0.096 in experiment [20]. For the same compound, the z-score is 1.87 (inactive) in [8]; 0.453 (inactive) in [12]; -2.02 (inactive) in [13]; -0.973 (inactive) in experiment [14]; 1.54 (inactive) in experiment [16].

Take `CC(C)[C@@H](C(=O)O)n1cc(-c2ccccc2)nn1`: the composite z-score in experiment [1] was 0.272; in experiment [2], 0.692; in experiment [3], -0.0894; in experiment [4], 0.779; in [5], 0.964; in experiment [6] it was 0.648. Further, the composite z-score was 1.08 in experiment [7]; 0.874 in experiment [9]; -0.0645 in experiment [10]; 0.0283 in [11]; 1.19 in experiment [15]; -0.0623 in [17]. The composite z-score in [18] is 0.192; in [19], 0.938; in experiment [20], 0.125. Besides, the z-score is 0.736 (inactive) in experiment [8]; -0.0149 (inactive) in experiment [12]; -0.0883 (inactive) in experiment [13]; -0.244 (inactive) in [14]; -1.44 (inactive) in experiment [16].

Consider `COc1ccc([Si](C)(C)[C@H]2[C@H](CCO)O[C@@]3(C(=O)N(Cc4ccccc4)c4ccc(N(C=O)c5ccccc5)cc43)[C@@H]2C)cc1`, for which the composite z-score in [1] is -0.317; in [2], 0.242; in experiment [3], -0.103; in experiment [4] it was 0.199; in [5], 0.697; in [6] it was 0.929. Moreover, the composite z-score in experiment [7] is 0.818; in experiment [9], 0.643; in experiment [10], -0.0994; in experiment [11], 1.57; in [15], 1.65; in experiment [17], -0.182. Also, the composite z-score in [18] is 0.513; in [19], 1.09; in [20], -0.0121. In addition, the z-score in experiment [8] was -0.919 (inactive); in experiment [12], -0.347 (inactive); in experiment [13], 1.08 (inactive); in experiment [14], 20.3 (active); in experiment [16] it was 0.773 (inactive).

Turning to `CCCCCCc1nc(-c2ccc(OC)nc2)cc2c1[Si](C(C)C)(C(C)C)OC2`, the composite z-score was -0.0192 in experiment [1]; 0.456 in [2]; -0.15 in experiment [3]; -0.0125 in [4]; -0.383 in experiment [5]; -0.151 in experiment [6]. The composite z-score in [7] was -0.769; in [9] it was -0.193; in experiment [10], 0.0306; in experiment [11], -0.741; in [15], -0.342; in experiment [17], -0.143. The composite z-score in experiment [18] is -0.374; in experiment [19], -0.123; in experiment [20], -0.24. Further, the z-score was 0.366 (inactive) in [8]; -0.1 (inactive) in experiment [12]; -0.283 (inactive) in [13]; -0.218 (inactive) in experiment [14]; -0.647 (inactive) in experiment [16].
